# In PubChem BioAssay (Tox21):
# Inconclusive results are not listed. A number with no mark means an inactive call. Active and inactive are the calls of the source. Calls come from the whole dose curve.
# Assay: p53 small molecule agonists, cell-based qHTS assay with human liver microsomes (AID 1963577)
# Conditions: HCT-116 p53RE-bla with human liver microsomes, ratio, 16 h; series mostly up to 66 µM; activation: at the top concentration
# How it was run: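 p53RE-bla reporter cells were pre-incubated 5 h at 37 C, then treated with compounds plus human liver microsomes (0.5 mg/mL final) and NADPH (0.5 mg/mL final) for 16 h at 37 C. Beta-lactamase activity was read by LiveBLAzer fluorescence after 2 h at room temperature.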
# % is set by controls: 0 for no effect and ±100 for the full control effect.
SMILES,activation,Potency
CCC(N)(CO)CO,1.39%,
CCCCOC(=O)CCS,1.13%,
CC(=O)S[C@H](C(=O)N[C@H]1Cc2ccccc2[C@H]2CCC[C@@H](C(=O)O)N2C1=O)C(C)C,-17.9%,
CCCCCCCCCOS(=O)(=O)O,-5.94%,
COC(=O)c1ccc([N+](=O)[O-])cc1,-0.586%,
COC(=O)Cc1cccc2ccccc12,0.0838%,
CCCCCCCCCCCC(=O)OC[C@@H](O)[C@H]1OC[C@H](OCCO)[C@H]1OCCO,0.305%,
CCCCCCCC(=O)OCCCCCC,-1.3%,
CC(=O)NC(Cc1ccccc1)C(=O)O (centres undefined),5.59% [at 30.3 µM],
Cc1nc2ccccc2s1,1.84%,
CCO[Si](C)(C)OCC,0.477%,
Cc1nc(-c2ccc3c(c2)CCN(CCC2CCC(NC(=O)/C=C/c4ccc(F)cc4)CC2)CC3)no1 (centres undefined),-4.53% [at 30.3 µM],
O=C(O)CCS,-0.123%,
CCN(CC#N)c1cccc(C)c1,-1.36%,
CC(C)(C)c1ccc(O)c(C(C)(C)C)c1,,inactive
CC12CC3CC(C)(C1)CC(N)(C3)C2,-5.04% [at 30.3 µM],
O=C(/N=N/C(=O)OCc1ccccc1)OCc1ccccc1,5.78%,
CC(C)C(=O)O,-2.23%,
c1ccc2cc3c4ccccc4c4ccccc4c3cc2c1,-0.701%,
CO[Si](CCCNCCC[Si](OC)(OC)OC)(OC)OC,-0.485%,

SMILES,activation,Potency
CCCCCCCCS(=O)(=O)Cl,2.65%,
C=Cc1ccccn1,2%,
Nc1ccc(S(=O)(=O)Nc2ccc(Cl)nn2)cc1,2.44% [at 30.3 µM],
COC(=O)c1ccccc1C(=O)O,-3.36%,
CC(=O)SC[C@@H](C)C(=O)N1CCC[C@H]1C(=O)N[C@@H](Cc1ccccc1)C(=O)O,2.24% [at 30.3 µM],
CCCCCCCCCCCCCC,0.576%,
COc1cc(/C=C/C(=O)O[C@H]2CC[C@]34C[C@]35CC[C@]3(C)[C@@H]([C@H](C)CCC=C(C)C)CC[C@@]3(C)[C@@H]5CC[C@H]4C2(C)C)ccc1O,1.04% [at 30.3 µM],
CC/C=C\CCOC(=O)C(C)C,0.397%,
O=C1CC2CC1C1CCCC21 (centres undefined),0.394%,
CC1CNCC(C)O1 (centres undefined),-2.23%,
Cc1ccc(C2OC[C@@H]3OC(c4ccc(C)cc4)O[C@H]([C@H](O)CO)[C@@H]3O2)cc1 (some centres undefined),-0.333%,
CCCCC(O)/C=C(C)/C=C/C=C/C(=O)N1CCCC1=O (centres undefined),5.65% [at 30.3 µM],
CC/C=C\CCO,-5.81%,
O=C(O)c1cc(=O)[nH]c(=O)[nH]1,,inactive
CC12CCC(C1)C(C)(C)C2O (centres undefined),1.61%,
O=C(C(=O)c1ccccc1)c1ccccc1,-0.0173%,
CCOC(=O)c1cc(=O)c2c(OCC(COc3cccc4oc(C(=O)OCC)cc(=O)c34)OC(=O)[C@@H](N)CCCCN)cccc2o1,0.434% [at 30.3 µM],
COc1ccc(C)cc1,0.179%,
O=S(=O)(O)CCN1CCN(CCO)CC1,-3.74%,
